We go through 29 compounds from PubChem BioAssay AID2685 (National Center for Advancing Translational Sciences (NCATS), 2010).

Molecules are shown by their SMILES. Screen size: about 320,000 compounds; about 2,100 (0.66%) were called active. Another 53% or so got no clear call; they are omitted. The call rests on the fitted dose curve; in most records, active means well fitted inhibition curve with a large enough effect in the signal ratio, with a control signal flat (not every such curve was filed as active); inconclusive means small, poorly fitted or top-dose-only effect, or effect the other way, or a change in a side signal; inactive means flat fitted curve, though single readings scatter; the % refers to the signal ratio. What follows is part of a selection rich in actives, with near analogues and random picks from the rest.
Potency means the concentration at half of the fitted maximal effect.

The nature of the assay: qHTS Assay for Lipid Storage Modulators in Drosophila S3 Cells.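 On cell number change: cells counted by Cell Tracker Red CMTPX staining in the red channel.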 On lipid storage change, negative = inhibition: on the % scale 0 is the no-effect control and ±100 the full control effect. The conditions noted are these: BODIPY lipid droplet fluorescence, 18-24 h, cells fed with added oleic acid; cell number change: measured here: cell count max response; series mostly up to 46.1 µM; lipid storage change, negative = inhibition: at the top concentration. In short, it runs like this:
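Drosophila S3 cells got compounds at several concentrations plus oleic acid (400 uM solution). Laser-scanning cytometry with 488 nm excitation read lipid droplets at 500-530 nm and cells at 575-640 nm. Percent activity was relative to 20 uM Triacsin C.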
In the case of `COc1ccc(F)cc1S(=O)(=O)Nc1cccc(C(=O)O)c1`, the “lipid storage change, negative = inhibition” value is -6.3% (inactive).

For the compound `COC(=O)c1c(C)[nH]c(C(=O)CN2C(=O)NC3(CCOc4ccccc43)C2=O)c1C` (centres undefined), the “lipid storage change, negative = inhibition” value is 20.8% (inactive) and the cell number change is -21.7%.

For `Cc1cc(=O)[nH]c(SCC(=O)O)c1C#N`, the “lipid storage change, negative = inhibition” value was 18.1% (inactive) and the cell number change was -1.88%. For `O=CN1CCN(C(=O)C(=O)c2cn(CC(=O)N3CCCCC3)c3ccccc23)CC1` the same measures were 5.33% (inactive) and 4.31%. For `CCOc1cc(N2CCOCC2)c(OCC)cc1NC(=O)CSc1n[nH]c(N)n1` the same measures were 10.3% (inactive) and 21.7%. Regarding `CNC(=O)C(=O)Nc1nc(C23CC4CC(CC(C4)C2)C3)cs1`, the “lipid storage change, negative = inhibition” value is 0.543% (inactive). `Cn1c(-c2ccc(F)cc2)cnc1NCc1ccc(F)cc1F`: the “lipid storage change, negative = inhibition” value is -14.7% (inactive) and the cell number change is 25.6%. In the case of `Nc1c(-c2ccc(Cl)cc2)cnn1-c1cccc(C(F)(F)F)c1`, the “lipid storage change, negative = inhibition” value was 3.21% (inactive) and the cell number change came out at 10.7%. For `O=C(c1ccc(F)c(F)c1)N1CCCc2ccccc21` the same measures were -1.08% (inactive) and 4.4%. With `CN(C)c1ccc(-c2ccc3c(=O)c4ccccc4n(C)c3c2)cn1`, the Potency was 23.1 µM (active) and the cell number change was -7.49%. Turning to `CCCCCCCCCCOC(=O)C[N+](C)(C)C/C=C(/C)Cl`, the Potency was 2.06 µM (active) and the cell number change was -24.8%. For the compound `COc1cccc(NC(=O)c2ccn(C)n2)c1`, the “lipid storage change, negative = inhibition” value was -6.25% (inactive) and the cell number change is -7.57%. On to `c1ccc(N2CCN(c3ncccn3)CC2)cc1`, for which the “lipid storage change, negative = inhibition” value is -29.3% (inactive) and the cell number change worked out at -7.61%. Turning to `CN(C)S(=O)(=O)c1ccc2c(c1)/C(=C/c1cc3c([nH]1)CCCC3)C(=O)N2`, the Potency is 5.17 µM (active) and the cell number change turned out to be 2.43%.

For the compound `Cc1cc(=S)cc(C)n1CCCO`, the compound was called inactive and the cell number change was -15.3%. On to `CC(C)c1nc2sc3c(=O)[nH]c(=S)[nH]c3c2c2c1CCC2`, for which the Potency is 20.6 µM (active) and the cell number change is 5.1%.

`COCC(=O)N1CCC(Oc2ccc(C(=O)NCc3cnc(C)cn3)cc2)CC1`: the “lipid storage change, negative = inhibition” value is 0.0981% (inactive) and the cell number change is 0.0828%. For `Cc1[nH]nc(SCC(=O)N2CCCC2)c1[N+](=O)[O-]`, in that order: -2.11% (inactive) and -4.82%. For `COc1ccc(C2/C(=C(/O)c3ccc(C)cc3)C(=O)C(=O)N2c2ccccn2)cc1OC` (centres undefined), in that order: -1.13% (inactive) and -0.743%. Consider `COc1ccc(-n2c(O)c(/C=N/NS(=O)(=O)c3cccc([N+](=O)[O-])c3)c3ccccc3c2=O)cc1OC`, for which the Potency was 16.4 µM (active) and the cell number change was -20.8%. In the case of `COc1cccc(C2CC(c3cccs3)=NN2C(=O)CSc2nc3ccccc3o2)c1OC` (centres undefined), the “lipid storage change, negative = inhibition” value was -2.37% (inactive) and the cell number change was 8.7%. For `CCN(CC)C(=O)CSc1nc(C)cc(C)n1`, in that order: -0.849% (inactive) and -1.44%.

Turning to `COc1ccc(NC(=O)CC2C(=O)NCCN2C(=O)Nc2ccc(C(F)(F)F)cc2)cc1` (centres undefined), the “lipid storage change, negative = inhibition” value is 0.561% (inactive) and the cell number change was determined as 12.2%. For `c1ccc2c(c1)nnn2CNc1nccs1` the same measures were 11.7% (inactive) and -2.46%. Take `COC(C(=O)Nc1ccnn1C1CCN(Cc2ccc(C)s2)CC1)c1ccccc1` (centres undefined): the “lipid storage change, negative = inhibition” value is 4.04% (inactive) and the cell number change stood at -1.51%. As for `CCOc1ccc(S(=O)(=O)N2CCC(C(=O)N3CCN(Cc4ccccc4)CC3)CC2)cc1`, the “lipid storage change, negative = inhibition” value was -20.9% (inactive) and the cell number change was -0.232%.

Consider `CC(CCc1ccccc1)NC(=O)C1CCN(S(=O)(=O)c2cnc[nH]2)CC1` (centres undefined), for which the compound was called inactive. Turning to `O=C(CN(C(=O)CCC(=O)Nc1nccs1)c1ccc2c(c1)OCO2)NCc1ccccc1`, the result was inactive. On to `CC1=NN(Cc2cc(C(C)(C)C)c(O)c(C(C)(C)C)c2)C(=O)C1`, for which the Potency was 16.4 µM (active) and the cell number change was determined as -27.5%.
